From article PMC5540273 (PLoS ONE, 2017)

Columns and labels:
Settings in all cases: concentration: 1 μM,replicates: in singlicate; n = 1
ADCK4 = system: ADCK4
AKT1 = system: AKT1
AKT2 = system: AKT2
AKT3 = system: AKT3
ALK = system: ALK
AMPK-alpha1 = system: T1, AMPK-alpha1
T1 construct: gene PRKAA1

AMPK-alpha2 = system: T2, AMPK-alpha2
T2 construct: gene PRKAA2

ANKK1 = system: ANKK1
ARK5 = system: T3, ARK5
T3 construct: gene NUAK1

ASK1 = system: T4, ASK1
T4 construct: gene MAP3K5

ASK2 = system: T5, ASK2
T5 construct: gene MAP3K6

AURKA = system: AURKA
AURKB = system: AURKB
AURKC = system: AURKC
AXL = system: AXL
BIKE = system: T6, BIKE
T6 construct: gene BMP2K

BLK = system: BLK
BMPR1A = system: BMPR1A
BMPR1B = system: BMPR1B
BMPR2 = system: BMPR2
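Note: KINOMEscan kinase panel screen.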

Row | Compound | %Inh (ADCK4) [%] | %Inh (AKT1) [%] | %Inh (AKT2) [%] | %Inh (AKT3) [%] | %Inh (ALK) [%] | %Inh (AMPK-alpha1) [%] | %Inh (AMPK-alpha2) [%] | %Inh (ANKK1) [%] | %Inh (ARK5) [%] | %Inh (ASK1) [%] | %Inh (ASK2) [%] | %Inh (AURKA) [%] | %Inh (AURKB) [%] | %Inh (AURKC) [%] | %Inh (AXL) [%] | %Inh (BIKE) [%] | %Inh (BLK) [%] | %Inh (BMPR1A) [%] | %Inh (BMPR1B) [%] | %Inh (BMPR2) [%]
1 | CC(C)S(=O)(=O)N1CCN(Cc2ccc3c(c2)nc(NC(=O)c2ccsc2)n3C[C@H](O)c2ccccc2)CC1 [GW635815] | 27 | 0 | 16 | 0 | 68 | 0 | 2 | 19 | 60 | 17 | 0 | 8 | 0 | 37 | 97.7 | 57 | 65 | 15 | 0 | 50
2 | O=C(Nc1cccc(C(F)(F)F)c1)c1cccc(Oc2ccc3nccn3n2)c1 | 0 | 0 | 17 | 1 | 0 | 8 | 84 | 0 | 0 | 5 | 21 | 5 | 9 | 6 | 31 | 15 | 6 | 0 | 12 | 21
3 | Cc1nnc(-c2ccc3occ(-c4ccc(S(C)=O)cc4)c3n2)o1 (stereo not shown) | 0 | 0 | 17 | 0 | 0 | 0 | 0 | 0 | 10 | 0 | 0 | 0 | 0 | 0 | 0 | 0 | 0 | 0 | 0 | 0
4 | CN1CCN(CCCNc2nccc(-c3c(-c4ccc(F)cc4)nn4cc(C(N)=O)ccc34)n2)CC1 [GW622475] | 100 | 0 | 12 | 0 | 26 | 18 | 11 | 29 | 19 | 0 | 0 | 20 | 5 | 10 | 17 | 26 | 56 | 0 | 37 | 0
5 | Cn1ccc2ncnc(Oc3ccc(NC(=O)Nc4ccnc(C(F)(F)F)c4)c(Cl)c3)c21 | 4 | 7 | 0 | 0 | 0 | 0 | 0 | 0 | 2 | 0 | 0 | 18 | 34 | 0 | 12 | 0 | 0 | 0 | 6 | 0
6 | O=C(NOCC1CC1)c1cc(Br)c(F)c(F)c1Nc1ccc(I)cc1Cl | 0 | 0 | 0 | 0 | 0 | 4 | 0 | 0 | 12 | 0 | 0 | 0 | 1 | 0 | 2 | 0 | 0 | 0 | 0 | 0
7 | COC(=O)Nc1nc2cc(Oc3ccc(NC(=O)Nc4cc(C(F)(F)F)ccc4Cl)cc3)ccc2[nH]1.Cl [GW697465] | 48 | 0 | 0 | 0 | 30 | 0 | 0 | 0 | 0 | 11 | 0 | 0 | 86 | 53 | 98 | 8 | 63 | 0 | 0 | 21
8 | CCn1c(-c2nonc2N)nc2cncc(CNC3CCNCC3)c21.Cl [SB-747651] | 11 | 72 | 51 | 66 | 63 | 6 | 0 | 22 | 9 | 9 | 8 | 6 | 23 | 0 | 100 | 0 | 8 | 0 | 0 | 17
9 | Cc1ccc2c(-c3ccnc(Nc4ccc(C(F)(F)F)cc4)n3)cnn2n1 [GW819776] | 35 | 0 | 0 | 0 | 0 | 11 | 8 | 0 | 0 | 0 | 0 | 11 | 32 | 4 | 0 | 12 | 0 | 13 | 0 | 32
10 | O=C(Nc1ccccc1)c1cccc(Oc2ccc3nccn3n2)c1 | 0 | 11 | 0 | 0 | 0 | 5 | 7 | 2 | 0 | 0 | 3 | 0 | 4 | 28 | 0 | 5 | 9 | 0 | 14 | 22
11 | Cc1cccc2c(-c3ccncc3)c(-c3ccc(F)cc3)nn12.Cl [GW461487] | 28 | 0 | 2 | 0 | 7 | 17 | 0 | 24 | 11 | 1 | 0 | 7 | 0 | 0 | 0 | 3 | 22 | 0 | 0 | 0
12 | Cn1ccc2ncnc(Oc3ccc(NC(=O)Nc4cccc(C(F)(F)F)c4)c(Cl)c3)c21 | 6 | 0 | 0 | 0 | 0 | 15 | 0 | 0 | 3 | 5 | 0 | 0 | 51 | 29 | 75 | 0 | 6 | 15 | 0 | 0
13 | O=C(Nc1cccc(Oc2ccc3nccn3n2)c1)Nc1cccc(C(F)(F)F)c1 | 0 | 0 | 0 | 7 | 14 | 0 | 0 | 0 | 8 | 0 | 4 | 0 | 0 | 41 | 35 | 11 | 9 | 0 | 0 | 0
14 | O=C(Nc1n[nH]c2cc(-c3ccco3)ccc12)C1CC1 [SB-737447] | 7 | 0 | 0 | 0 | 7 | 3 | 0 | 27 | 0 | 0 | 4 | 46 | 12 | 34 | 0 | 53 | 0 | 0 | 14 | 0
15 | O=c1[nH]cc(-c2ccc(O)cc2)c2sc(-c3ccncc3)cc12 [GSK1033723] | 16 | 0 | 16 | 97.2 | 0 | 0 | 13 | 10 | 13 | 0 | 0 | 16 | 8 | 8 | 96.1 | 19 | 0 | 0 | 0 | 39
16 | Cn1ccc2ncnc(Oc3ccc(NC(=O)Nc4cccc(C(F)(F)F)c4)c(F)c3)c21 | 0 | 23 | 0 | 0 | 20 | 0 | 0 | 0 | 5 | 5 | 0 | 5 | 88 | 65 | 87 | 18 | 22 | 0 | 0 | 0
17 | Cc1ccc(Nc2ccnc(Nc3ccc4c(c3)CS(=O)(=O)C4)n2)cc1O.Cl [GW579362] | 100 | 0 | 0 | 0 | 51 | 10 | 17 | 44 | 25 | 0 | 3 | 100 | 85 | 97.9 | 86 | 99.8 | 99.5 | 85 | 99.8 | 62
18 | COC(=O)c1cccc(NC(=O)NC2CCN(c3ccnc(Nc4cc(OC)c(OC)c(OC)c4)n3)C2)c1 (stereo not shown) [GSK1379767] | 60 | 0 | 0 | 0 | 50 | 16 | 9 | 20 | 10 | 0 | 0 | 72 | 39 | 73 | 0 | 60 | 0 | 11 | 0 | 26
19 | NC(=O)c1ccc(-c2cc3ncnc(SCC(=O)O)c3s2)cc1 | 3 | 0 | 0 | 0 | 0 | 0 | 0 | 0 | 0 | 0 | 0 | 0 | 80 | 33 | 0 | 1 | 0 | 0 | 1 | 0
20 | C[C@@H]1CNc2c(sc3ccc4nc(-c5ccncc5)ccc4c23)C(=O)N1 | 0 | 0 | 18 | 22 | 33 | 20 | 0 | 0 | 0 | 90 | 0 | 0 | 17 | 9 | 81 | 19 | 0 | 12 | 7 | 0
